Screens from PubChem.
NPC1 promoter act: activators of NPC1 promoter; Huh7 NPC1 promoter luciferase reporter, 24 h; Potency, µM (highest dose often 9.22 µM), without a hit: at the top dose activation, hits mostly activators; 320,000 tested, 2.4% active; also: % of control where 0% means no effect; nearly all actives have a fitted effect of over 60% in size
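Luminescence from an NPC1 promoter-driven luciferase reporter in stably transfected Huh7 cells was measured after 24 h compound treatment at 37 °C, followed by 10 min ambient incubation with luciferase detection reagent.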
KinaseGlo FLuc: counter-screen: inhibitors of Kinase-Glo firefly luciferase. Kinase-Glo luciferase, ATP luminescence, 8 min. Potency, µM (top dose mostly 38.3 µM), for the others: at the top dose activity change, negative = inhibition, actives largely listed as inhibitors. 200,000 tested, 0.28% active; also: % is scaled to controls: 0 for no effect and ±100 for the full control effect; nearly all actives have a fitted effect of over 60% in size
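Kinase-Glo luciferase light output from ATP and luciferin was measured with 10 uM ATP, within the enzyme's linear range. Buffer: 50 mM imidazole pH 7.2, 50 mM KCl, 7 mM MgCl2, 0.01% Tween 20, 0.05% BSA; luminescence read after 8 min at ambient temperature.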
ELG1 genotox: genotoxicity induction in ELG1-luciferase HEK293T cells; 330,000 tested, 1.3% active; Potency, µM (doses to about 46 µM), for the others: top-dose activity change, positive = activation, actives largely listed as activators; HEK293T ELG1-luciferase reporter, luminescence, 16 h; also: % of control where 0% means no effect; nearly all actives have a fitted effect of over 60% in size
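Genotoxicity was scored as increased ELG1-luciferase reporter signal, measured by ONE-Glo luminescence (30 min, room temperature). Compound or vehicle exposure of the HEK293T reporter cells lasted 16 hr at 37°C.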
FLuc counter: counter-screen for miR-21 project: firefly luciferase inhibitors or activators | purified FLuc, Km substrates, luminescence inhibition | P08659 | Potency, µM (doses to about 57.5 µM), inactives show at the top dose activity change, negative = inhibition, most hits filed as inhibitors | 360,000 tested, 6.9% active;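 also: plate controls were vehicle for no effect and reference inhibitor for full effect; nearly all actives have a fitted effect of over 55% in size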
Target sequence (P08659 whole entry, looked up): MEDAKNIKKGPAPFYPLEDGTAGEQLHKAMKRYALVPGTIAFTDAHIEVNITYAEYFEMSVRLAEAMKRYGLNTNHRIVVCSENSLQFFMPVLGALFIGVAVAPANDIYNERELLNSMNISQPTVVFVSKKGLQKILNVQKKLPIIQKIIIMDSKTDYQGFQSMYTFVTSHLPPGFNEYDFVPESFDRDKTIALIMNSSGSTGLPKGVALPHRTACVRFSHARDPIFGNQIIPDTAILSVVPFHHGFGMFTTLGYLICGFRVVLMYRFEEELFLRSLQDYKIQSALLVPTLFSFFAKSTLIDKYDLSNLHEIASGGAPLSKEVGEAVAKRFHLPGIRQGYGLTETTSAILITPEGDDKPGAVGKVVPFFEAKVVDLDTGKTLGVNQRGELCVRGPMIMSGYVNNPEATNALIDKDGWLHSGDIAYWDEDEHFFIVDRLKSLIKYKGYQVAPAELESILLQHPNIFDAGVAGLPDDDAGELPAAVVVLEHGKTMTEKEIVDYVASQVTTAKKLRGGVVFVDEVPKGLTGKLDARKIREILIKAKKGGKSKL
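Purified P. pyralis luciferase, 10 nM final, with Km-level 10 uM D-luciferin and 10 uM ATP in 50 mM Tris acetate pH 7.5, 10 mM Mg acetate, 0.01% Tween-20, 0.05% BSA; 6-point qHTS titration about 60 µM downward; luminescence read.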
SMN2 splice enh: enhancers of SMN2 splice variant expression | HEK293 SMN2-luciferase splicing reporter, luminescence, 30-36 h | Potency, µM (highest dose often 46.1 µM), for the others: at the top dose activity change, positive = activation, usual class: activators | 210,000 tested, 2.8% active | AID 1458; also: % of control where 0% means no effect; nearly all actives have a fitted effect of over 55% in size
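qHTS luciferase splicing reporter: luminescence rises when SMN2 exon 7 is included in transfected HEK293 cells. Compound exposure lasted 30-36 h at 37C, with 4.5 mM final sodium butyrate as control, followed by a ONE-Glo read.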
Rab9 promoter act: Rab9 promoter activation. 320,000 tested, 2.8% active. Huh7 Rab9 promoter-luciferase reporter, luminescence, 24 h. Potency, µM (highest dose often 9.22 µM), for the others: at the highest dose activation, negative = inhibition, actives largely listed as activators; also: % of control where 0% means no effect; nearly all actives have a fitted effect of over 60% in size
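Luciferase signal after 10 min detection reagent at ambient indicates Rab9 promoter upregulation; stably transfected Huh7 cells were treated 24 h with compound in DMSO at 37 °C, 5% CO2.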
Starred values were filed as active, the others as inactive; ? = inconclusive; . = not tested or not shown; [ ] = remark or other dose. Compounds with a hit are over-represented: about 7.4% of the library has one in this group of screens. Calls follow the shape of the dose curve; as a rule, active = well fitted curve in the direction sought with a large enough effect; inconclusive = small, poorly fitted or top-dose-only effect, or another doubt; inactive = no such curve, though single readings can be large; an effect the other way counts as inactive or inconclusive. Potency is read from the fitted curve at half-maximal effect.

SMILES	NPC1 promoter act	KinaseGlo FLuc	ELG1 genotox	FLuc counter	SMN2 splice enh	Rab9 promoter act
CCOc1ccc(N(CC(=O)NC2CC2)S(=O)(=O)c2ccc(C)cc2)cc1	-0.4%	.	-8.8%	1.6%	.	-2.6%
COC(=O)CSc1nc2ccc(C)cc2cc1C#N	3.55µM*	-0.1%	?	?	2.82µM*	0.794µM*
COc1cccc(/C=C2\SC(=S)N(C(C(=O)O)c3ccccc3)C2=O)c1OC (stereo not given)	0.1%	.	-0.1%	?	.	-4.4%
Cc1cc(C)cc(N(CCC#N)C(=O)CSc2nc3ccccc3c(=O)[nH]2)c1	.	.	1.3%	.	.	.
CC(=O)NC12CC3CC(C1)CC(C(=O)OCC(=O)c1ccc4c(c1)OCCO4)(C3)C2	0.501µM*	-3.7%	?	0.239µM*	-1.6%	0.1µM*
Cc1cc(NS(=O)(=O)c2ccc(Nc3nc(-c4ccc(O)cc4)cs3)cc2)no1	-19.9%	5.2%	0.1%	23.9µM*	11.9%	-8.9%
CCC(=O)NC(=S)Nc1ccc(-c2nc3ccc(C)cc3s2)cc1	0.794µM*	.	?	16.9µM*	.	0.447µM*
CC(C)c1ccc(-c2cc(C(=O)NN3CCN(C)CC3)c3ccccc3n2)cc1	?	-17.9%	?	0.601µM*	?	?
Cc1cccc(Nc2nc(-c3ccc(O)c(O)c3)cs2)n1	-8.5%	.	?	21.3µM*	.	-1.9%
COc1ccccc1OC(C)C(=O)Nc1ccc(S(=O)(=O)N2CCN(C)CC2)cc1 (stereo not given)	-8.2%	.	4.2%	0.4%	.	-0.2%
CCn1c(C)nc2cc(C(=O)NNC(=S)Nc3ccccc3OC)ccc21	24.0%	.	9.6%	19µM*	.	?
CCOC(=O)c1c(C)[nH]c(C(=O)NNC(=O)c2ccccc2)c1C	0.562µM*	-9.1%	?	6.75µM*	11.2µM*	1.78µM*
Cc1cc(C(F)(F)F)n2ncc(-c3ccc(F)cc3)c2n1	-1.8%	-3.3%	2.7%	-0.5%	-20.0%	-5.7%
Clc1ccccc1C1Nc2cccc3cccc(c23)N1	-3.8%	.	-7.7%	?	.	11.1%
COc1cccc(/C=N/Nc2ccc(C(=O)O)cc2)c1O	-39.4%	8.91µM*	-19.1%	0.19µM*	-81.7%	-34.8%
COc1cc(-c2nnn(Cc3ccccc3C)n2)cc(OC)c1OC	-5.2%	.	5.7%	0.7%	.	3.6%
O=[N+]([O-])c1ccc(CSCc2ccc(Cl)cc2)cc1	.	-5.8%[7.66 µM]	.	.	-5.4%[9.22 µM]	.
COc1ccc(/C=C2\CCC(C3CCCC3)C2=O)cc1Cn1nc(C)cc1C (stereo not given)	-3.5%	-2.7%	2.0%	?	-25.8%	-0.5%
Cc1cc(Cl)ccc1OCC(=O)N1CCN(c2ncccn2)CC1	1.7%	1.1%	-2.6%	-1.1%	-17.6%	-10.4%
COc1cc(/C=C2\SC(=S)N(NC(=O)c3ccc(O)c(OC)c3)C2=O)ccc1O	-0.3%	.	21.9%	1.35µM*	.	-1.9%
COc1cccc(NC(=O)N2CCc3ccccc3C2)c1	3.98µM*	.	?	16.9µM*	.	2.82µM*
O=C(O)CCc1ccc(-c2ccc(Cl)cc2)o1	8.1%	-3.9%	?	15.1µM*	-2.9%	1.5%
Cc1ccc(-c2nn(-c3ccccc3)cc2C2CC(c3cccs3)=NN2C(=O)CCC(=O)O)cc1 (stereo not given)	-0.1%	1.0%	4.3%	-0.3%	-13.6%	-1.3%
CCOc1ccccc1NC(=O)Cn1cnc2onc(-c3ccc(F)cc3)c2c1=O	.	.	.	2.8%	.	.
COc1ccc(/C=N/NC(=O)Cc2ccc(Cl)cc2)cc1OC	0.9%	1.0%	?	-15.7%	-3.2%	-1.1%
SMILES	NPC1 promoter act	KinaseGlo FLuc	ELG1 genotox	FLuc counter	SMN2 splice enh	Rab9 promoter act
COc1ccc(CNC(=O)c2ccc(CS(=O)(=O)Cc3ccccc3F)o2)cc1	-4.2%	-1.4%	-8.1%	-9.9%	-21.8%	-5.0%
COc1ncc2nc(CCc3ccccc3)c(=O)n(Cc3cccs3)c2n1	.	0.0%	.	.	-1.7%	.
COc1ccc(-c2ccc(-c3noc(-c4ccccc4C)n3)c(OC)n2)cc1	0.0%	20.8%	-1.3%	?	-6.2%	0.6%
O=C(NCCNc1ccccc1[N+](=O)[O-])c1cc(F)c(F)cc1Cl	?	.	?	19µM*	.	?
COc1cccc(OCc2cc(C(=O)N3CCN(C)C(c4ccccc4)C3)no2)c1 (stereo not given)	26.3%	.	6.9%	26.9µM*	.	?
O=C(NCCN1CCOCC1)C(=O)NCC1OCCN1S(=O)(=O)c1ccccc1 (stereo not given)	-4.6%	.	-7.6%	-2.2%	.	2.5%
CCOC(=O)CCCn1ncn2c(cc3occc32)c1=O	18.0%	1.5%	20.6µM*	?	-2.3%	26.0%
CC(/C=N/NC(=O)CSc1nc2ccccc2n1C)=C\c1ccco1	0.5%	-5.7%	-2.5%	-16.4%	10.3%	-5.5%
CC1(C)CC(=O)C(C(C2=C(O)CC(C)(C)CC2=O)c2ccc(O)c([N+](=O)[O-])c2)=C(O)C1	-5.4%	-5.5%	4.2%	23.9µM*	4.5%	0.2%
O=C(Cn1nnc2ccccc21)NNC(=O)c1ccccc1	7.1%	.	-2.2%	-2.8%	.	-1.2%
Cc1ccccc1C(=O)Nc1ccccn1	.	-1.5%	.	-12.6%	-19.4%	.
Nc1ccc(C(=O)N/N=C/c2sc(N3CCOCC3)nc2-c2ccccc2)cc1	-0.3%	-4.7%	5.4%	?	?	-1.0%
Cc1nn(-c2ccccc2)nc1C(=O)Oc1cc(C(F)(F)F)nn1-c1ccccc1	-1.5%	.	-4.7%	3.1%	.	0.0%
COc1ccc(N2CCN(C(CNC(=O)C(=O)NCc3ccc(F)cc3)c3cccnc3)CC2)cc1 (stereo not given)	.	.	.	-1.9%	.	.
CC(C)Oc1ccc(C(=O)NC(Cc2c[nH]c3ccccc23)C(=O)NN)cc1 (stereo not given)	-3.0%	.	2.2%	12µM*	.	2.7%
Cc1csc(NC(=O)c2ccc(OCC3CCCO3)cc2)n1 (stereo not given)	?	-15.0%	-6.8%	5.36µM*	1.41µM*	0.447µM*
COc1ccc(CCN2CCCC(CN(C)C(=O)c3ccoc3)C2)cc1 (stereo not given)	2.51µM*	.	16.4µM*	15.1µM*	.	2.24µM*
Fc1ccc(N2Cc3ccsc3C=N2)cc1	24.1%	-4.1%	10.1%	?	19.0%	4.3%
Cc1ccc(S(=O)(=O)Nc2cccc(-c3ccc(N4CCC(C)CC4)nn3)c2)s1	.	.	.	0.757µM*	.	.
COC(=O)c1ccc(Sc2ccc(C)cc2)c(N)c1	15.0%	-0.5%	2.7%	19µM*	-15.7%	23.7%
Cc1ccc(Cl)cc1Nc1nn2c(=O)c3ccc(C(=O)NCc4ccc(F)cc4)cc3nc2s1	.	.	.	0.0%	.	.
Cc1ccc(NC(=O)C2CCN(S(=O)(=O)c3ccc4c(c3)CCCN4C(=O)C3CCC3)CC2)cc1	.	.	.	-10.3%	.	.
COc1cc(/C=C(/C(=O)c2cccs2)c2nc3ccccc3[nH]2)cc(OC)c1O	13.4%	?	-20.5%	2.39µM*	-76.8%	14.2%
CC(C)CN1CC[C@@]2(CCCN(C(=O)c3csnn3)C2)C1	.	-0.9%	.	.	13.8%	.
COC(=O)c1ccc(NC(=O)C(=O)NCCc2sc(-c3cccc(F)c3)nc2C)cc1	.	.	.	-0.8%	.	.
Oc1cccc(Nc2ncnc3c2oc2ccccc23)c1	3.55µM*	.	13µM*	8.49µM*	.	?
